Source: PubChem BioAssay (National Center for Advancing Translational Sciences (NCATS))
Shown are actives, neighbours in structure and some others; about 18% of the full set was active somewhere.
GCN5L2 inh: GCN5L2 (KAT2A) acetyltransferase inhibition. GCN5L2 HAT assay, ThioGlo1 CoA-SH fluorescence. Potency, µM (titrated, usually from 58.9 µM), for the others: top-dose activity change, negative = inhibition, most hits filed as inhibitors. 390,000 compounds, 0.21% hits
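Free CoA generated was detected with ThioGlo1 (50uM) fluorescence at Ex340nm/Em540nm, read immediately and after 20 min at room temperature. Enzyme, 20 nM in HEPES pH 7.5 buffer, saw compounds 15 min before adding 75uM H3(1-25) peptide and 70uM acetyl-CoA.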
VDR inhibitor: blocks the human vitamin D receptor. 400,000 compounds, 0.93% hits. Potency, µM, inactives show max response, negative = inhibition, hits mostly inhibitors. VDR-SRC2-3 peptide fluorescence polarization, 2 h. AID 504847. P11473
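Fluorescence polarization assay of small-molecule disruption of VDR binding to coregulator peptide SRC2-3. Compounds and controls pin-transferred, then read after 2 h incubation at ambient room temperature.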
PLK1 PBD block: blocks phosphopeptide binding to human PLK1 polo-box domain; P53350; Potency, µM, without a hit: max response, negative = inhibition, hits mostly inhibitors; 360,000 compounds, 2.8% hits; Plk1 PBD binding of FITC phosphopeptide, fluorescence polarization; note: series mostly up to about 57 µM; nearly all actives have a fitted effect of over 65% in size
Target sequence (P53350 whole entry, looked up, the tested form may be a part): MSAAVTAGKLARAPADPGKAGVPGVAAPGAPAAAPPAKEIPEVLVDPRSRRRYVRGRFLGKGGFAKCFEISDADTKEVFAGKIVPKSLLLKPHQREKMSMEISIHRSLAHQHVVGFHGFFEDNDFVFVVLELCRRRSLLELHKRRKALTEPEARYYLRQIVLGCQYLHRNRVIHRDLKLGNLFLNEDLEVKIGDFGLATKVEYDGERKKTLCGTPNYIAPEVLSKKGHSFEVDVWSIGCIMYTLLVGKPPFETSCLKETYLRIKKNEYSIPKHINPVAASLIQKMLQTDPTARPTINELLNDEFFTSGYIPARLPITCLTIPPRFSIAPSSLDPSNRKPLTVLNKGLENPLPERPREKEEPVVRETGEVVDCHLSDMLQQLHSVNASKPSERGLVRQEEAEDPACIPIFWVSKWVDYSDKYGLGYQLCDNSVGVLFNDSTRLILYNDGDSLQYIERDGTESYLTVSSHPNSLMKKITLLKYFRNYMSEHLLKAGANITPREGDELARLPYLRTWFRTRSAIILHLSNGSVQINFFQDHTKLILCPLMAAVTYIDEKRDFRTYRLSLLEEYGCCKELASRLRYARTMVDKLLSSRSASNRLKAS
DT40 TDP1 no CPT: qHTS for Inhibitors of human tyrosyl-DNA phosphodiesterase 1 (TDP1): qHTS in cells in absence of CPT; DT40 Tdp1-/- hTDP1 cells, no CPT, ATP luminescence, 48 h; Potency, µM (highest dose often 46.2 µM), for the others: top-dose activity change, negative = growth inhibition, actives largely listed as inhibitors; 420,000 compounds, 15% hits; AID 686978, 2013; note: nearly all actives have a fitted effect of over 55% in size
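Chicken DT40 Tdp1-/- cells complemented with human TDP1, screened without camptothecin (DMSO vehicle only), 400 cells/well. Compounds pin-transferred, cells incubated at 37 °C for at least 48 hr. Growth read as ATP-dependent luminescence (CellTiter-Glo, 30 min at RT).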
TDP1 block: inhibitors of human tyrosyl-DNA phosphodiesterase TDP1; Potency, µM (doses to about 130 µM), for the others: at the highest dose activity change, negative = inhibition, hits mostly inhibitors; 350,000 compounds, 0.28% hits; recombinant TDP1, AlphaScreen DNA substrate cleavage; Q9NUW8; note: nearly all actives have a fitted effect of over 40% in size
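AlphaScreen read-out: signal falls as enzyme removes the 3' tyrosine-FITC from a 5'-biotinylated DNA oligo (15 nM, 5 min, RT). Enzyme was E. coli-made recombinant Tdp1 at 1 nM, exposed to compound for 15 min beforehand; beads 10 ug/ml, 10 min.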
TDP1 cell CPT: growth inhibition of DT40 Tdp1-/-;hTDP1 cells with camptothecin (screen for TDP1 inhibitors). chicken DT40 Tdp1-/-;hTDP1 cells + 20 nM CPT, ATP luminescence, 48 h. Potency, µM (series often up to 46.2 µM), for the others: at the top dose activity change, negative = growth inhibition, hits mostly inhibitors. 420,000 compounds, 12% hits. AID 686979; note: nearly all actives have a fitted effect of over 55% in size
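Chicken DT40 Tdp1-/- cells complemented with human TDP1, 400 cells/well, exposed to compounds plus 20 nM camptothecin for at least 48 h at 37 C; viability read as ATP content by CellTiter-Glo luminescence.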
Starred values were filed as active, the others as inactive; ? = inconclusive; . = no result given; [ ] = another dose, or the depositor's remark. Calls come from the whole dose curve; as a rule, active = well fitted curve in the direction sought with a large enough effect; inconclusive = small, poorly fitted or top-dose-only effect, or another doubt; inactive = no such curve, though single readings can be large; an effect the other way counts as inactive or inconclusive. % is set by controls: 0 for no effect and ±100 for the full control effect; potency is the fitted concentration of half-maximal effect.

SMILES | GCN5L2 inh | VDR inhibitor | PLK1 PBD block | DT40 TDP1 no CPT | TDP1 block | TDP1 cell CPT
Cc1cccc(NC(=O)c2c(C)cc(C)nc2SCC(=O)Nc2c(C)cc(C)cc2C)c1 | -8% | 0% | . | ? | 6% | ?
O=S(=O)(c1cccc(Cl)c1)c1nnn2c1nc(NC1CCCC1)c1sccc12 | -3% | -4% | . | ? | -13% | ?
CC(=O)N1c2ccc(S(=O)(=O)N3CCCC3C(=O)Nc3cccc(F)c3)cc2CC1C (stereo not given) | -5% | 9% | 1% | ? | . | 16µM*
Cc1ccsc1CCN1C(=O)N(c2ccccc2)C(=O)C1CC(=O)Nc1ccc(F)cc1 (stereo not given) | -12% | -3% | . | 15µM* | 1% | ?
CCc1ccc(S(=O)(=O)c2cn(C)c3ccc(C)cc3c2=O)cc1 | -2% | -2% | . | -26% | 4% | -27%
COc1cc(-c2noc(C)c2C#Cc2ccccn2)cc(OC)c1OC | -25% | 15% | -6% | 1µM* | . | 0.65µM*
Cc1sc(=NC(=O)c2ccco2)n(C)c1-c1ccc(F)cc1 | 0% | 13% | -3% | 16µM* | 4% | ?
CC(=O)c1cc(F)c(N2CCN(C(=O)C(C)(C)C)CC2)cc1C | -9% | 9% | -6% | 21µM* | 7% | 21µM*
O=C1OCCN1C(=O)[C@H]1[C@H](c2ccc([N+](=O)[O-])cc2)C(c2ccc(F)cc2)=NN1c1ccc(Br)cc1 | -12% | 6% | -17% | 15µM* | 2%[56.1 µM] | ?
O=c1c(-c2cccc(F)c2)nc2cncnc2n1Cc1ccccc1Cl | -14% | 12% | . | -14% | . | -4%
CC(=O)Nc1ccc(S(=O)(=O)N(C)CC(=O)Nc2ccc(Br)cc2F)cc1 | -5% | -3% | -11% | ? | . | -18%
CNC(=O)C1C(=S)NC(N)=C(C#N)C1c1ccccc1 (stereo not given) | 4% | 20µM* | 27µM* | 6.5µM* | 5% | 26µM*
CC(C)CC(=O)Nc1ccc(C(=O)COC(=O)C2CCC2)cc1 | -7% | -3% | -16% | 2% | 3% | -1%
CCOC(=O)N1CCN(C(=O)COc2cc(=O)n(C)c3ccccc23)CC1 | -3% | -4% | -19% | -2% | 2% | -7%
COc1ccc(CC(=O)Nc2nc(-c3cccc([N+](=O)[O-])c3)cs2)cc1 | 1% | 2% | -3% | ? | 2% | ?
CCOc1ccc(S(=O)(=O)N(C)c2ccc(OCC(=O)Nc3nc4ccccc4s3)cc2)cc1 | 2% | 2% | -1% | 9.2µM* | -3% | 12µM*
CC(=O)NCCOc1nc(N(C)C)nc(N2CCOCC2)n1 | -9% | 7% | -2% | 6% | 0% | -1%
O=C(NCCO)c1cn(C2CCCN(Cc3cccc(C(F)(F)F)c3)C2)nn1 (stereo not given) | . | . | . | -18% | . | -7%[9.04 µM]
CCC1Oc2ccc(C)cc2N(CC(=O)NCc2ccc(F)cc2)C1=O (stereo not given) | 1% | -2% | . | ? | 3% | ?
COc1ccc(C2=Nn3c(nnc3-c3cc(OC)ccc3OC)SC2)c(OC)c1 | . | . | . | . | 6% | .
CCN(CC)CC(=O)Nc1c2c(nc3ccccc13)N(C)CC2 | 0% | -15% | -9% | -9% | . | -24%
Cc1cccc2cc(/C=N/Nc3ccc(C(=O)O)cc3)c(Cl)nc12 | -7% | 0% | ? | ? | -10% | -26%
Cc1csc2nc(SCC(=O)N3CCN(c4ccccc4)CC3)[nH]c(=O)c12 | -1% | -20% | -14% | ? | 2%[56.1 µM] | ?
Cc1c(C(=O)N(CCO)Cc2ccccc2)oc2c(F)cccc12 | -2% | -18% | -5% | -8% | . | ?
O=c1cc2c(=O)oc3cc(O)c(O)oc3c2c(O)c1O | -13% | -4% | ? | -27% | ? | ?
SMILES | GCN5L2 inh | VDR inhibitor | PLK1 PBD block | DT40 TDP1 no CPT | TDP1 block | TDP1 cell CPT
CC(C)NC(=O)N(C)C[C@H]1OCCCC[C@H](C)Oc2ccc(NC(=O)NC3CCCCC3)cc2C(=O)N([C@H](C)CO)C[C@@H]1C | . | . | -24% | ? | . | ?
O=C(CCn1c(=O)c2cccn2c2ccc(F)cc21)NCCc1ccccc1 | 2% | -5% | -4% | 18µM* | 1% | 21µM*
CCCCn1nnnc1C(c1cc2ccccc2o1)N1CCN(c2ccncc2)CC1 (stereo not given) | . | . | -10% | 23µM* | . | 21µM*
Cc1ccc(CNS(=O)(=O)c2c(C)[nH]c(C)c2C(=O)N2CCCC2)cc1 | -1% | -1% | -17% | 2% | 4% | -19%
CCOC(=O)c1[nH]c(C)c(C(=O)NCc2ccc(F)cc2)c1C | -6% | 4% | . | ? | 6% | ?
Cc1ccc2oc(=O)c(/C=C(\O)c3sc(C)nc3C)nc2c1 | 28% | -14% | -12% | 23µM* | 1% | ?
CCOC(=O)[C@]12CCCC=C1N(CCC1=CCCCC1)C(=O)[C@H](CC(=O)N1CCCC1)C2 | . | . | -6% | 2.3µM* | . | 2.1µM*
CCC(C)NC(=S)Nc1ccc2nc(N3CCN(CC)CC3)cc(C)c2c1 (stereo not given) | -1% | -11% | -20% | 23µM* | 5% | ?
O=C(c1ccccc1Nc1ccc(SC(F)F)cc1)N1CCCCC1 | -2% | -1% | -7% | ? | 1% | -9%
NC(=O)SCC(=O)Nc1ccccc1C(=O)O | 15% | 79µM* | -13% | -16% | 4% | ?
CCOC(=O)N1CCN(C(=O)c2ccc3c(=O)n(CCOC)c(=O)[nH]c3c2)CC1 | 3% | -5% | -4% | 7% | 3% | 6%
CCCCOc1ccc(C(=O)Nc2cccc(-c3nc4cccnc4s3)c2)cc1 | -7% | 7% | . | ? | 9% | ?
COCC(=O)N1CCC2(CC1)CCN(c1ccc(-c3ccccc3)cc1)CC2 | -5% | -9% | . | 0.21µM* | . | ?
Cc1cccc(C)c1OCC(O)CN1CCc2ccccc2C1 (stereo not given) | . | 5% | 6% | 6.5µM* | . | 4.6µM*
CCOC(=O)c1ccc(NC(=O)CSc2ncc(S(=O)(=O)c3ccc(C)c(Cl)c3)c(=O)[nH]2)cc1 | ? | 5% | . | . | 4% | .
CCCCn1nnnc1C(c1cc2ccccc2o1)N1CCN(c2c(C)cccc2C)CC1 (stereo not given) | . | . | -3% | 18µM* | . | ?
CCC(C(=O)N1CCN(c2ncccn2)CC1)c1ccccc1 (stereo not given) | 15% | -26% | 24µM* | ? | 1% | ?
